Measurements from article PMC7819943, “Rice protein-binding microarrays: a tool to detect cis-acting elements near promoter regions in rice”.
Over roughly 39,000 sequences, “fluorescence intensity (a.u.)” has its median near 4,300; the highest 2% begin near 39,000. What follows is part of a selection rich in the highest values, with near analogues and random picks from the rest.

Target: T1, OsSMF1 (Oryza sativa, UniProt Q6ZLB0 1-436)
T1 sequence: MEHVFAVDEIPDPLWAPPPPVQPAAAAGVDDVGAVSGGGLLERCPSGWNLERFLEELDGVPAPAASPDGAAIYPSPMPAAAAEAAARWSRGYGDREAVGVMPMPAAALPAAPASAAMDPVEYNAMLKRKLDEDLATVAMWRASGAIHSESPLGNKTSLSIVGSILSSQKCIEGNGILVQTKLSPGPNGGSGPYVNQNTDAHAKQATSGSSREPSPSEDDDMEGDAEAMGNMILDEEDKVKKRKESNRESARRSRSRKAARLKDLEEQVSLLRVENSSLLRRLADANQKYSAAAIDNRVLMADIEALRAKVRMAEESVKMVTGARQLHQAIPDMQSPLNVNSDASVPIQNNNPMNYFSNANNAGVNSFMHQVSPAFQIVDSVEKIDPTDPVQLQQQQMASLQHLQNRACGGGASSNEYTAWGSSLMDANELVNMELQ
Experiment: protein-binding microarray (RPBM); PBS, 2% BSA, 51.3 ng/ul salmon testes DNA, 50 uM zinc acetate, 200 nM TF, 25 C, 1 h; high values mean tight binding
Details: protein: recombinant; tags: N-terminal polyhistidine and DsRed monomer fusion (pET32a); chain copies: 2; label: CyDye5-dUTP incorporated in the synthesized complementary strand; 3' TTTTT single-stranded linker to array surface; dsDNA, one strand shown
Procedure, shortened: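 An Axon 4000B scanner gave the binding signal as per-feature fluorescence intensity in arbitrary units. This followed washing of a custom Agilent array that had been incubated for 1 h at 25 °C with 200 nM protein in PBS, 2% BSA, salmon testes DNA and 50 µM zinc acetate. The proteins were transcription factors fused at the N-terminus to polyhistidine and DsRed, expressed in E. coli BL21-CodonPlus and purified on Ni–NTA.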

Sequence	binding signal
TCGGCGGCGAACTTCCCCGCCGACGTGCCAGATCTCAAACCGGAGTCACCTAGTGCAG	4610 fluorescence intensity (a.u.)
CATAGATCTTTTGACTAGGTTTTCGTTCCACGTGGCATCACGGAGTCACCTAGTGCAG	12900 fluorescence intensity (a.u.)
GCCAATGCCATGTCCTCTGCGGCCTGCTTGCTGGTGAACTCGGAGTCACCTAGTGCAG	46600 fluorescence intensity (a.u.)
GTCTGGAGAGCCAGAGGAGAGGAGTAGCGGACGCGGTGCCCGGAGTCACCTAGTGCAG	26700 fluorescence intensity (a.u.)
TCGCCGCCGCGGCCGCCTCCACCTCATCATCTCCCACCTCCGGAGTCACCTAGTGCAG	7900 fluorescence intensity (a.u.)
CAAACTGCAACTCCAATATCACATTTTCTTTCTCTTTTCCCGGAGTCACCTAGTGCAG	19700 fluorescence intensity (a.u.)
ACTGGAGCTAACCGCTGACGTGGCATTCCACGTAGGCAACCGGAGTCACCTAGTGCAG	42500 fluorescence intensity (a.u.)
GAAACCTGATGATGCTTGATGGAAATCCATTAGACAGCGTCGGAGTCACCTAGTGCAG	4580 fluorescence intensity (a.u.)
CCCCACTGATGATGATGATGACTCGATTCTATTCCACCGCCGGAGTCACCTAGTGCAG	5550 fluorescence intensity (a.u.)
GGGCCAAATTTTATCGAGAAGATTAGACACGAGTATGGGCCGGAGTCACCTAGTGCAG	47600 fluorescence intensity (a.u.)
CGAGACTGACAAGGCATTCCAGACACTTAAACAAGCACTGCGGAGTCACCTAGTGCAG	3350 fluorescence intensity (a.u.)
GGCGGCGGGTGGAGGGACGCCCGCTGAATCCGCCACCGGTCGGAGTCACCTAGTGCAG	3170 fluorescence intensity (a.u.)
TCCTCCAGATGTTACAGTCTCCGAATTTCAGTGATGTCACCGGAGTCACCTAGTGCAG	11800 fluorescence intensity (a.u.)
TTAGCCATTGCTACTTGCTTGCAGCGCGCGTGTCGGCTAGCGGAGTCACCTAGTGCAG	25300 fluorescence intensity (a.u.)
CACCACTACCACGATCAGGCCCAAGAGATGATAAAGTGGCCGGAGTCACCTAGTGCAG	46500 fluorescence intensity (a.u.)
GATTTCTTTCTGCCGTCATCTTCGAATATCCATGACTCGCCGGAGTCACCTAGTGCAG	3840 fluorescence intensity (a.u.)
CACCACCACCACGACGCCAACGTCAACGGCGAGGACCAAGCGGAGTCACCTAGTGCAG	3270 fluorescence intensity (a.u.)
TACTGTAGCACCACATTGTCAATCATGGCGCAATTATGCTCGGAGTCACCTAGTGCAG	12900 fluorescence intensity (a.u.)
ATCGTGTGACGACGTCTCGTCTCGTCTCCCTCTCCCGACCCGGAGTCACCTAGTGCAG	3260 fluorescence intensity (a.u.)
GGGTGATTGAATCCTTGTCATCTAGTGTAAGGCATCTTTCCGGAGTCACCTAGTGCAG	4510 fluorescence intensity (a.u.)
ACACATTCCATATCCTTGGACTAATTCACGAGACGAATCTCGGAGTCACCTAGTGCAG	40900 fluorescence intensity (a.u.)

Sequence	binding signal
CTCCACCACGAGTCACGAGTCACGACCACCTCTCCGGTCTCGGAGTCACCTAGTGCAG	4170 fluorescence intensity (a.u.)
GGGGAGGAGGACGAGTAACAGACGTGGTGGCCGCCGAGGCCGGAGTCACCTAGTGCAG	3490 fluorescence intensity (a.u.)
GATTGAAACATCAAGGACTAAACTGAGTCTCAGATGAAACCGGAGTCACCTAGTGCAG	58100 fluorescence intensity (a.u.)
GCAGCATAGTTAGCTTTATATCTGTTTTACGTCATCACCACGGAGTCACCTAGTGCAG	6330 fluorescence intensity (a.u.)
TGCTGCCAGAGTCAGTAGGTGCCCTCTTCCACCTGCAGACCGGAGTCACCTAGTGCAG	3270 fluorescence intensity (a.u.)
CGGTTGAATTGTTCTTGGCATCATCGGGTGTAACCGTGTACGGAGTCACCTAGTGCAG	3350 fluorescence intensity (a.u.)
AAATCACACCCACGCTCGTGCCCATTGGGTCGGGTATCCGCGGAGTCACCTAGTGCAG	3550 fluorescence intensity (a.u.)
CCCGAAGCGGATTCGCGCACGGAAACCCACAGTCGATTCTCGGAGTCACCTAGTGCAG	3590 fluorescence intensity (a.u.)
ATCGTGATGCAAATGTCGAACTTGGAAGATATCCATGGATCGGAGTCACCTAGTGCAG	39000 fluorescence intensity (a.u.)
GCCACACCTCCCATTCCTTAGCCAAACACTCGCACTACTCCGGAGTCACCTAGTGCAG	3200 fluorescence intensity (a.u.)
GGTTGATTATTCCGTCGGCGTCAGCCATCAGGTGCATCACCGGAGTCACCTAGTGCAG	3270 fluorescence intensity (a.u.)
CCATGGCACCTCCTCCTACGCCAGCACCGCTGCCGTGATGCGGAGTCACCTAGTGCAG	4800 fluorescence intensity (a.u.)
CTCGCTGCTTCGCCCGCCACGTCACCCTCCTCCTCCTCCCCGGAGTCACCTAGTGCAG	62000 fluorescence intensity (a.u.)
GCTGGGTTTTCGAGGAGGCCTGACTGGATCATACTCGACTCGGAGTCACCTAGTGCAG	3250 fluorescence intensity (a.u.)
CGACTCAAAGATAAATGATATGTCATCGGCACCTAGCCGACGGAGTCACCTAGTGCAG	4200 fluorescence intensity (a.u.)
GGGAGGACGAAGGAACGCCAATACCGACATTGCTCAAGCTCGGAGTCACCTAGTGCAG	65300 fluorescence intensity (a.u.)
TTCCATTTCTTCCCCTCGCCAAGGCGAGGCCGCGAGAGGGCGGAGTCACCTAGTGCAG	9040 fluorescence intensity (a.u.)
CGCTTCTCTCCCTGAGCTCGGCCTCGTGTCACTGACGTCGCGGAGTCACCTAGTGCAG	4390 fluorescence intensity (a.u.)
CCAAATAGACTCTTACTTATAAGGGTTGAGTCTAGAGTGACGGAGTCACCTAGTGCAG	6050 fluorescence intensity (a.u.)
GCCGGCGTCGCCGTCGGGGATGCACCTCGGCGCGTCCGTCCGGAGTCACCTAGTGCAG	3550 fluorescence intensity (a.u.)
ACTTGTCACTTGGTTCACACTAAGAGCACTTGACATATCTCGGAGTCACCTAGTGCAG	17900 fluorescence intensity (a.u.)
